High-throughput results (PubChem BioAssay)
Pin1 inhibitor = blocks the human prolyl isomerase Pin1. Q13526. Pin1 FP peptide displacement, HiFluor488, 10 min. Potency, µM (doses to about 115 µM), inactives show at the top dose activity, negative = inhibition, actives largely listed as inhibitors. 390,000 tested, 0.009% active. AID 504891; active = well fitted inhibition curve with a large enough effect in the polarisation, with a control signal flat, not every such curve was filed as active; inconclusive = small, poorly fitted or top-dose-only effect, or effect the other way, or a change in a side signal; inactive = no such curve, though single readings can be large or run the other way; the % refers to the polarisation; note: potency is the fitted concentration of half-maximal effect; % is set by controls: 0 for no effect and ±100 for the full control effect
Target sequence (Q13526 whole entry, looked up): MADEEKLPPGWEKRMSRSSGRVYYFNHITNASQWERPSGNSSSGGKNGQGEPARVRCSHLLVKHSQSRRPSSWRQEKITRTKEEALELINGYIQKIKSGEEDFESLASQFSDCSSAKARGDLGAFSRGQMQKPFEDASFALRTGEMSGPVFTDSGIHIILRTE
p53 reactivation = mutant p53 re-activation in reporter cells | H1299 p53-A138V BP100-luciferase reporter, luminescence, 24 h | Potency, µM (highest dose often 92.2 µM), for inactives: at the highest dose activity change, positive = activation, usual class: activators | 320,000 tested, 0.063% active | AID 504706; note: potency is the fitted concentration of half-maximal effect; % of control where 0% means no effect; nearly all actives have a fitted effect of over 45% in size
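p53-null H1299 cells stably carrying temperature-sensitive p53-A138V and a BP100-luciferase reporter were pinned with compounds (4-point, 1:5 series) and held 24 hrs at 37 deg C. Luminescence was read 10 min after detection reagent.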
Giardia kill = Giardia lamblia killing | Giardia lamblia trophozoite viability | activity change, % at 7.66 µM, hits read low | 340,000 tested, 0.15% active; in the data active = activity change below about -80%; inconclusive = between about -30% and that limit;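 note: parasites exposed to compound for two days anaerobically before the ATP read; % is set by controls: 0 for no effect and ±100 for the full control effect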
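Giardia trophozoites, 100 cells per well, were exposed to compounds for 48 hrs at 37 deg C under anaerobic conditions; viability was then read as ATP content by bioluminescence after 15-30 min at room temperature.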
PI4K2A block = blocks human PI4K2A kinase activity. purified PI4K2A, ADP-Glo luminescence, 1 h; hits give low values. Q9BTU6. activity change, negative = inhibition, % at 76.9 µM. 420,000 tested, 0.13% active. AID 1346378; in the data active = activity change below about -50%; inconclusive = mostly about -30% to -49%;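 note: -100% = wells without enzyme as full effect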
Target sequence (Q9BTU6 whole entry, looked up): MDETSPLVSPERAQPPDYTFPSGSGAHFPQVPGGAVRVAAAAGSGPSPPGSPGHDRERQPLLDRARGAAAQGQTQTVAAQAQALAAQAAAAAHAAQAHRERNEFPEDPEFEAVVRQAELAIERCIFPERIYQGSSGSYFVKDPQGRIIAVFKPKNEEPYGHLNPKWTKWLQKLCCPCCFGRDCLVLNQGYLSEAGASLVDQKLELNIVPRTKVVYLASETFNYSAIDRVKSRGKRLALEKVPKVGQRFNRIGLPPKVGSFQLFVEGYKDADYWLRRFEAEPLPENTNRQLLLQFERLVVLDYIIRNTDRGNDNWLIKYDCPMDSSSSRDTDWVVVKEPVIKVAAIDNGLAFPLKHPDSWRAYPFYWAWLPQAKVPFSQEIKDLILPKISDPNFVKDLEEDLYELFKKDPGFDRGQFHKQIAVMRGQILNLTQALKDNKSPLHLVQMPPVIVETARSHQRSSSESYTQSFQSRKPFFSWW
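In this quantitative HTS, ADP production by PI4K2A was quantified luminescently after 1 h at ambient temperature; 100 microM adenosine served as plate-quality control.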
Epigenetic derep = regulators of epigenetic silencing causing reporter derepression in mouse cells. murine LDR cells, GFP reporter derepression, 30 h. AID 1865. Potency, µM (top dose mostly 53.9 µM), for inactives: at the highest dose GFP activation, most hits filed as activators. 280,000 tested, 0.2% active; note: potency is the fitted concentration of half-maximal effect; % of control where 0% means no effect; nearly all actives have a fitted effect of over 60% in size
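Murine LDR cells carrying a silenced, genomically integrated CMV-driven GFP reporter were exposed to compound for 30 hours at 37 C. After PBS washes, GFP-positive cells (20–120 um objects) were counted by laser-scanning microplate cytometry.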
B2AR arrestin = recruits beta-arrestin to the human beta2-adrenergic receptor | 330,000 tested, 0.02% active | Potency, µM (highest dose often 46.1 µM), for inactives: at the top dose activation, usual class: activators | P07550 | beta-arrestin recruitment to beta2AR, cell-based reporter | AID 492947;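 note: potency is the fitted concentration of half-maximal effect; 0% = DMSO controls and full agonism = EC100 isoproterenol or metaproterenol; nearly all actives have a fitted effect of over 65% in size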
* = called active by the depositor; u = inconclusive; x = no result shown; [ ] = dose if it differs, or a comment. A selection: hits, their analogues and other compounds. The true share with any hit is near 0.44%. Unless noted, calls come from the whole dose curve; as a rule, active = well fitted curve in the direction sought with a large enough effect; inconclusive = small, poorly fitted or top-dose-only effect, or another doubt; inactive = no such curve, though single readings can be large; an effect the other way counts as inactive or inconclusive.

SMILES	Pin1 inhibitor	p53 reactivation	Giardia kill	PI4K2A block	Epigenetic derep	B2AR arrestin
COc1ccc(S(=O)(=O)N2CCN(c3ccccc3F)CC2)cc1-c1noc(C)n1	u	x	6	-2	1.1µM*	x
Cc1ccccc1C(=O)N/N=C/c1ccc([N+](=O)[O-])s1	1%	-16%	u	-7	-1%	0%
COc1ccccc1NC(=O)C(=O)N/N=C/c1ccc([N+](=O)[O-])s1	2%	1%	-90*	-1	-2%[10.1 µM]	0%
Cn1c(=S)[nH]c2sc3c(c2c1=O)CCC(C(C)(C)C)C3 (stereo not drawn)	x	20µM*	x	x	x	0%
Cc1ccccc1-c1nc(-c2ccccn2)no1	-6%	-9%	u	-51*	-2%	0%
CCOC(=O)N1CCC(n2c(=O)[nH]c3cc(Cl)ccc32)CC1	x	x	x	4	x	x
CC(C)CCCC(C)NCCC(C)C (stereo not drawn)	x	x	x	-1	x	x
Cc1c(Cl)cccc1NS(=O)(=O)c1cc2c(cc1F)NC(=O)CC2	-3%	x	x	x	x	x
CC(C)C[C@@H](/C=C/S(C)(=O)=O)NC(=O)[C@H](CC(C)C)NC(=O)[C@H](CC(C)C)NC(=O)OCc1ccccc1	x	x	x	x	6.3µM*	x
CCC1CCCCN1C(=O)c1ccc([N+](=O)[O-])o1 (stereo not drawn)	2%	u	-97*	-1	x	0%
CCn1c(O)c(/C=N/N=C/c2ccc(OC)cc2)c2cc(C3=NNC(=O)CC3)ccc21	u	1%	u	0	7.1µM*	0%
CCOc1cc(CNc2ccc(O)cc2)ccc1OCc1ccc(Cl)cc1	u	x	x	-55*	3%	x
Cc1ccc(NS(=O)(=O)c2cccc(F)c2)cc1C	3%	x	x	x	x	x
CCN(CC)C(=O)C1CN2CCc3cc(OC)c(OC)cc3C2CC1OC(C)=O (stereo not drawn)	x	x	x	-3	x	x
O=C(Nc1cccc(NC(=O)c2ccccc2Cl)c1)c1ccc([N+](=O)[O-])o1	-9%	-17%	-103*	-8	x	0%
O=C(COc1ccc2c(c1)CCC2)Nc1ccccn1	-7%	-7%	-28	-62*	x	0%
CC(=O)NC1CCN(c2nc(-c3ccc(Br)cc3)cs2)CC1	0%	x	x	x	x	x
O=S1(=O)N=C(Oc2ccccc2Cl)c2ccccc21	-5%[163 µM]	x	x	x	x	x
COCCN1C(=O)/C(=C/c2ccc(N3CCCC3)cc2)SC1=S	u	1%	-6	2	3.5µM*	0%
Cc1ccc(C(=O)COC(=O)c2cccc(NC(=O)c3ccc([N+](=O)[O-])cc3[N+](=O)[O-])c2)cc1	-17%	-6%	-101*	-4	-3%	7%
O=c1c2c(-c3ccco3)csc2nc(SCc2cn3cccnc3n2)n1-c1ccccc1	96%	-11%	-6	-58*	6%	0%
CC1=NN(c2ccccc2)C(c2ccco2)C1 (stereo not drawn)	1%	x	13	-4	x	x
O=C1CCc2cc(S(=O)(=O)Nc3ccc(Cl)cc3)ccc2N1	0%	x	x	x	x	x
Cc1ccccc1NC(=O)CN1C(=O)N/C(=C\c2ccccc2OCc2ccc(C(=O)O)cc2)C1=O	x	2%	32	-51*	x	0%
N/C(=N\OC(=O)c1ccccc1)c1ccccn1	-8%	-8%	-5	-67*	0%	0%
SMILES	Pin1 inhibitor	p53 reactivation	Giardia kill	PI4K2A block	Epigenetic derep	B2AR arrestin
O=C(O)c1cccc(C(=O)Cc2ccccc2)c1	-1%	5%	-20	-71*	-1%	0%
N#CC(C#N)=C1C=C2C=C(N3CCOCC3)CCC2CC1 (stereo not drawn)	u	1%	9	-2	10µM*	0%
Cc1nc(-c2ccc(C(=O)N3CCOCC3)cc2)cs1	0%	3%	-5	-17	-2%	0%
N=c1n(CC(=O)c2ccc([N+](=O)[O-])cc2)c2ccccc2n1Cc1ccccc1	u	5%	-3	2	22µM*	0%
CCO[C@@H]1O[C@H](C(COCc2ccccc2)OCc2ccccc2)[C@H](OCc2ccccc2)[C@H]1O (stereo partly drawn)	x	x	x	0	x	x
Cc1cc(C)nc(-n2nc(C)cc2NC(=O)CN2CCCC2)n1	-1%	-2%	-10	-5	0%	u
Cc1cc2c(s1)c1cnn(Cc3ccc4ccccc4c3)c(=O)c1n2C	-3%	x	x	x	x	x
O=C1CC(=O)N(CCc2ccccc2)C(=O)N1CCc1ccccc1	u	-2%	-14	-65*	-2%	-1%
O=c1cc(O)n(C2CCCCCC2)c(=O)[nH]1	18%	4%	-6	-51*	x	-1%
Cc1ccc(-c2noc(-c3ccccc3NC(=O)C3CC(=O)N(c4cccc(C)c4)C3)n2)cc1 (stereo not drawn)	u	x	x	-6	16µM*	x
O=[N+]([O-])c1nn(-c2ccccc2)n(O)c1=NCc1ccc2c(c1)OCO2	3%	6%	-16	-4	1%	0%
O=C(/C=C/c1ccc([N+](=O)[O-])s1)N1CCCC1	-1%	-6%	-87*	-4	-1%	0%
O=C(O)c1ccccc1OC1=NS(=O)(=O)c2ccccc21	-3%	x	x	x	x	x
CCOC(CN=c1nc(N(C)C)ss1)OCC	-1%	x	u	8	x	x
O=C(Nc1ccc(OC(F)(F)F)cc1)Nc1cccc([N+](=O)[O-])c1	5%	35µM*	-1	-3	u	-1%
NCCCC[C@H]1NC(=O)[C@H](CCC(=O)O)NC(=O)c2cc([N+](=O)[O-])cc(I)c2OCC[C@@H](C(N)=O)NC1=O	14µM*	3%	21	-11	1%	-1%
O=C(COC(=O)COc1ccccc1)Nc1ncc([N+](=O)[O-])s1	u	u	-26	-4	x	0%
O=C(Nc1ccc(N2CCN(Cc3ccccc3F)CC2)cc1)c1ccc([N+](=O)[O-])o1	7%	-10%	-96*	-6	x	3%
Cc1ccc2nc3sc(C(=O)NCc4ccco4)c(N)c3cc2c1	u	u	-12	1	16µM*	-1%
CNC(=O)c1cnn(-c2nc(N)c3ncn([C@@H]4O[C@H](CO)[C@@H](O)[C@H]4O)c3n2)c1	x	x	x	2	x	x
O=C(Nc1ccc(O)c2ncccc12)c1ccccc1F	-7%	x	x	x	x	x
COc1cc(/C=C(\C#N)c2nc3ccccc3o2)ccc1O	u	3%	0	-1	2.2µM*	0%
COc1cccc(Cn2ncc3c4sc(SC)cc4n(C)c3c2=O)c1	4%	x	x	x	x	x
CC(=O)Nc1ccc(OCc2cccc(C3Nc4ccccc4C(=O)N3Cc3ccco3)c2)cc1 (stereo not drawn)	23%	x	x	x	x	x
Cc1nc2ccc3nc(NC(=O)c4ccc5c(c4)OCCO5)sc3c2s1	u	3%	-16	12	6%	0%
Cc1ccc(-c2ccnc(N3CCC(C(N)=O)CC3)n2)cc1	8%	x	x	x	x	x
